As a reminder, the inhibition is the relative decrease from the control value, in per cent.

For experiment [1], the target named is 5'-AMP-activated protein kinase catalytic subunit alpha-2 (Homo sapiens) (UniProt P54646). Conditions: at 1 µM.
The target in experiment [2] is T1, NUAK family SNF1-like kinase 1 (Homo sapiens) (UniProt O60285).
T1 sequence (whole entry): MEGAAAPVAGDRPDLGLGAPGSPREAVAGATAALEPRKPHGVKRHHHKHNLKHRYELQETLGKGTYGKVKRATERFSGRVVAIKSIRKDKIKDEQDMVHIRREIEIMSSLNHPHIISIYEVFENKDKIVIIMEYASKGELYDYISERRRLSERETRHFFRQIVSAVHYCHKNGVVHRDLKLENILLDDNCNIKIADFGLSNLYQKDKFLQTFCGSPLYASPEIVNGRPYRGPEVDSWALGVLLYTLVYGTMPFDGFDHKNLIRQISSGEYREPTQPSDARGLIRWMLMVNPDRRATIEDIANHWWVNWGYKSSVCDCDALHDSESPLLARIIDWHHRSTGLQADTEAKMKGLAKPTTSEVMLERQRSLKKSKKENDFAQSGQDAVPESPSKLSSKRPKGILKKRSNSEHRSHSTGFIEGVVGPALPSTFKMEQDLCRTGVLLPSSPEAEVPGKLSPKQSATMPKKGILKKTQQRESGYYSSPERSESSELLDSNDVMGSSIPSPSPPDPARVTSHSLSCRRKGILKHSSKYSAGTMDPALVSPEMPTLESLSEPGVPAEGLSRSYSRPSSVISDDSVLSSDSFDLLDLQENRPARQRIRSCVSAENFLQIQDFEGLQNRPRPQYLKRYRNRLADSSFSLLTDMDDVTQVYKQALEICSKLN
As to conditions: at 0.1 µM.

Experiment [3] deals with T1, NUAK family SNF1-like kinase 1 (Homo sapiens). As to conditions: at 1 µM.
The target in experiment [4] is T2, Serine/threonine-protein kinase BRSK1 (Homo sapiens) (UniProt Q8TDC3).
T2 sequence (whole entry): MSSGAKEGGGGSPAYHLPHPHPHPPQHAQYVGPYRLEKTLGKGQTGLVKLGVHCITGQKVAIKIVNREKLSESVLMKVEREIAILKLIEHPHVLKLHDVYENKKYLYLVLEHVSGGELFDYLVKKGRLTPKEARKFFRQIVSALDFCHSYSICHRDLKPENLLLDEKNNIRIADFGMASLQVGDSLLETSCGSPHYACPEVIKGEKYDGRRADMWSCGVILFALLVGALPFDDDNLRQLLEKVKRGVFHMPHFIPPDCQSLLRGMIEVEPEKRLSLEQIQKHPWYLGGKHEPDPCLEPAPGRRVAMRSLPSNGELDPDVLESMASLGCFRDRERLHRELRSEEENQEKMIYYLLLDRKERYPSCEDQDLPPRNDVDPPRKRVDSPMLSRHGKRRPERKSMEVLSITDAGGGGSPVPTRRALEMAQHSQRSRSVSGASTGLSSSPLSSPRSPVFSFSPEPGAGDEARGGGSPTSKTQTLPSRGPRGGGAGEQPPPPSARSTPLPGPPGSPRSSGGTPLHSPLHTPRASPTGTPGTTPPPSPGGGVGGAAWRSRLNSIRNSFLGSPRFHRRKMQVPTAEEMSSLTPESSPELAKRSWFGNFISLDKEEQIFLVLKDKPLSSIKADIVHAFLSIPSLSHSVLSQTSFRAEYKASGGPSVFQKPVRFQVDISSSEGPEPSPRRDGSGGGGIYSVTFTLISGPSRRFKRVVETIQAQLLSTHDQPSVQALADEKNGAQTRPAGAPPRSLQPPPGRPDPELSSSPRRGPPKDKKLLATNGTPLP
As to conditions: at 0.1 µM.

Experiment [5] addresses T2, Serine/threonine-protein kinase BRSK1 (Homo sapiens). As to conditions: at 1 µM.
Experiment [6] addresses T3, Serine/threonine-protein kinase BRSK2 (Homo sapiens) (UniProt Q8IWQ3).
T3 sequence (whole entry): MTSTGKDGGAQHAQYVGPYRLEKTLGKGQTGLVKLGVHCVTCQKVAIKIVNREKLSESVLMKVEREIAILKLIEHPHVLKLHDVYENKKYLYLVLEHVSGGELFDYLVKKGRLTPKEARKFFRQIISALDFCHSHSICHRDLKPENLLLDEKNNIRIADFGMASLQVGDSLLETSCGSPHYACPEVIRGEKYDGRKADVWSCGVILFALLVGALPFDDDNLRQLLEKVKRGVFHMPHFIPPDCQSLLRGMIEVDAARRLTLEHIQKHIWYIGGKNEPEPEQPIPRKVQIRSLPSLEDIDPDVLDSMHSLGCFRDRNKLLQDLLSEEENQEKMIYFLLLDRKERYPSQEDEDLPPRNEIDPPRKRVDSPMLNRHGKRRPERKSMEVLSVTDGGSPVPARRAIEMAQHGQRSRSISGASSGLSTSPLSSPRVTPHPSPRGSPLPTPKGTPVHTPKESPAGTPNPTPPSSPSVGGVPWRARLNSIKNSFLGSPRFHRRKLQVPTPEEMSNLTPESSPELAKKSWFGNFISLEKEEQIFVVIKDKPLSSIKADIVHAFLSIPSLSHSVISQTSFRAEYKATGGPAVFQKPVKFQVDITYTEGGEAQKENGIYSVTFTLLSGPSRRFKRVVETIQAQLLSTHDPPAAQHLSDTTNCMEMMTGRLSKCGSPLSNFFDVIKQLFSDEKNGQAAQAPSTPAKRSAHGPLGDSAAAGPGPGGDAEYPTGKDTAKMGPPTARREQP
As to conditions: at 0.1 µM.

Experiment [7] has as its target T3, Serine/threonine-protein kinase BRSK2 (Homo sapiens). As to conditions: at 1 µM.
In experiment [8] the target is Calcium/calmodulin-dependent protein kinase type 1D (Homo sapiens) (UniProt Q8IU85). Conditions: at 0.1 µM.
Sequence of Calcium/calmodulin-dependent protein kinase type 1D (Homo sapiens) (Q8IU85 whole entry, looked up): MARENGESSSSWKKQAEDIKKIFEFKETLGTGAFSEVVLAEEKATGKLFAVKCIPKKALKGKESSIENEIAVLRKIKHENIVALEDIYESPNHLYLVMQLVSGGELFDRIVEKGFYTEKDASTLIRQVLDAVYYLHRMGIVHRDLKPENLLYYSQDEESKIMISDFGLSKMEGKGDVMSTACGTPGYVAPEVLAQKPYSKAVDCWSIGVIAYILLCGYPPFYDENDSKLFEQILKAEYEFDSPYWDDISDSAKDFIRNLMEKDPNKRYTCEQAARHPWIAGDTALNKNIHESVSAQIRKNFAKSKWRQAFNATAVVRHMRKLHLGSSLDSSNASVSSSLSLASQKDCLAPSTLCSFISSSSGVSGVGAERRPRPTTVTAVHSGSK
Experiment [9] has the same target. Conditions: at 1 µM.
Experiment [10] has as its target Calcium/calmodulin-dependent protein kinase type II subunit alpha (Homo sapiens) (UniProt Q9UQM7). As to conditions: at 0.1 µM.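 Further: reported values are averages (mean inhibition of CAMK2A).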

Sequence of Calcium/calmodulin-dependent protein kinase type II subunit alpha (Homo sapiens) (Q9UQM7 whole entry): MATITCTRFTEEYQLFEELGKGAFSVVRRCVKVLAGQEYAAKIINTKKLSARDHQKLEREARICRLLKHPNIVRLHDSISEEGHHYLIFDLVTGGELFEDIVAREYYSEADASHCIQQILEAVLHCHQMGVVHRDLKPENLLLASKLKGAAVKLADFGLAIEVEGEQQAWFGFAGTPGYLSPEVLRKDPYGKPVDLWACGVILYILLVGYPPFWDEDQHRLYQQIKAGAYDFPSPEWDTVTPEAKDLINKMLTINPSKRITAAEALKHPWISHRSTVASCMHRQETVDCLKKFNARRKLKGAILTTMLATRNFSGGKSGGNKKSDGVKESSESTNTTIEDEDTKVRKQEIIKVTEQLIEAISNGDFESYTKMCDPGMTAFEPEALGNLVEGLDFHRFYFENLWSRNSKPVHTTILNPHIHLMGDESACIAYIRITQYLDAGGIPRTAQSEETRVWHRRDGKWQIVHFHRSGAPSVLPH
Sequence of 5'-AMP-activated protein kinase catalytic subunit alpha-2 (Homo sapiens) (P54646 whole entry, looked up): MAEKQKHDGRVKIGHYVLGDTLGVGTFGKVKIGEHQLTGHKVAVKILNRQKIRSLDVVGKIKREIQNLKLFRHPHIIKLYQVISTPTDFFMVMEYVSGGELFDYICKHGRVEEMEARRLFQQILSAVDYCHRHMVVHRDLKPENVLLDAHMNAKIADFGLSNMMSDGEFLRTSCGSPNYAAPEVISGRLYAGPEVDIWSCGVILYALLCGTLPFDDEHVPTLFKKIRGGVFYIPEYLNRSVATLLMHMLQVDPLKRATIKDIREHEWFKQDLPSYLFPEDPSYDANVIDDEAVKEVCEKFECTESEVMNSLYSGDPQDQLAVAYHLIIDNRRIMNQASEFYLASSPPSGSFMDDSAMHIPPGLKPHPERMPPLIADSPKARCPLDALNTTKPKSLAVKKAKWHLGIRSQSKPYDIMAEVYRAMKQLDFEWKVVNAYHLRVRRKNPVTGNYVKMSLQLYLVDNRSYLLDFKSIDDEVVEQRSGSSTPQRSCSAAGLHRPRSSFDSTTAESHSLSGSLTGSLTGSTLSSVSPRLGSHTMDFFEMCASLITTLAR

With `NS(=O)(=O)c1cccc(-c2ccc3c(NC(=O)C4CC4)n[nH]c3c2)c1`, the inhibition in experiment [1] is -0.49%; in experiment [2], 0.7%; in experiment [3], 1.95%; in experiment [4], 6.3%; in experiment [5], 41.3%; in experiment [6], 12.6%. In addition, the inhibition in experiment [7] is 51.8%; in [8], -0.5%; in experiment [9], -0.98%; in experiment [10], -4.43%.

`CCc1cccc(NC(=O)Nc2ccc(Oc3ccc4nc(NC(=O)OC)[nH]c4c3)cc2)c1`: the inhibition in experiment [1] was -0.72%; in [2], 1.37%; in experiment [3], 4.18%; in experiment [4], 0.6%; in [5] it was 0.32%; in experiment [6] it was 3.12%. Besides, the inhibition is 5.96% in experiment [7], 0.1% in [8], 1.18% in experiment [9] and 4.24% in [10].

On to `CCn1c(-c2nonc2N)nc2cncc(C(=O)N3CC[C@H](N)C3)c21`, for which the inhibition amounted to 6.01% in [1]; 0.02% in [2]; 0.59% in [3]; 1.37% in experiment [4]; 2.48% in experiment [5]; 0.94% in experiment [6]. Besides, the inhibition in [7] was found to be 6.07%; in experiment [8], 1.79%; in experiment [9], 0.54%; in experiment [10], 3.71%.

With `NS(=O)(=O)c1ccc(N/N=C2\C(=O)Nc3ccc(C(=O)NCCc4c[nH]cn4)cc32)cc1`, the inhibition turned out to be 63.6% in experiment [1]; 54.2% in [2]; 83.5% in [3]; 21.6% in experiment [4]; 63.5% in experiment [5]; 34.6% in experiment [6]. In addition, the inhibition in experiment [7] came to 74.9%; in [8], 1.24%; in experiment [9] it was 3.93%; in experiment [10] it was 5.62%.

Take `Nc1nc(-c2ccccn2)c(-c2ccc3ncccc3n2)s1`: the inhibition is 3.76% in experiment [1]; 4.24% in experiment [2]; 5.19% in [3]; -0.41% in [4]; 2.4% in [5]; 0.9% in [6]. Further, the inhibition in [7] is 3.83%; in [8], -0.97%; in experiment [9], 0.3%; in experiment [10], 1.9%.

Turning to `CCCN1CCC(Oc2cc(Nc3nc(Nc4cccc(F)c4C(N)=O)c4cc[nH]c4n3)c(OC)cc2Cl)CC1`, the inhibition in experiment [1] was 6.28%; in [2] it was 7.21%; in experiment [3], 9.7%; in [4], 0.4%; in experiment [5], -0.28%; in experiment [6], -0.51%. Moreover, the inhibition came out at 0.24% in experiment [7], 3.19% in [8], 23.1% in experiment [9] and 0.13% in experiment [10].

In the case of `Cc1ccc(NC(=O)c2ccnc(N3CCCC3)c2)cc1-c1ccc(C(=O)NCC2CC2)cc1`, the inhibition in [1] came out at 8.93%; in experiment [2], 5.1%; in [4], 3.85%; in experiment [5], 3.6%; in experiment [6] it was 2.81%; in [7], 4.83%. Besides, the figures for the inhibition in experiment [8], in [9] and in experiment [10] were 0.91%, 2.39% and 4.45%, respectively.

Turning to `COC(=O)Nc1nc2cc(Oc3ccc(NC(=O)Nc4cccc(C(=O)O)c4)cc3)ccc2[nH]1`, the inhibition in experiment [1] is 2.8%; in experiment [2], 6.73%; in experiment [3], 8%; in experiment [4] it was -1.07%; in [5], 2.91%; in [6], 2.19%. The inhibition in experiment [7] is 9.32%; in [8], 0.59%; in experiment [9], -1.87%; in experiment [10] it was 1.77%.

With `COc1cc(C)c(NC(=O)CN(C)C)cc1Nc1nc(Nc2cccc(F)c2C(N)=O)c2cc[nH]c2n1`, the inhibition in experiment [1] was 4.27%; in experiment [2], -0.32%; in experiment [3], 4.12%; in experiment [4], 1.09%; in experiment [5] it was 0.73%; in experiment [6], 0.37%. In addition, the inhibition is -2.24% in [7], 2.17% in experiment [8], 16.7% in experiment [9] and 3.26% in experiment [10].

As for `Cc1ccc(C(=O)NC2CCCCC2)cc1-c1ccc(C(=O)NCC2CC2)cc1`, the inhibition in [1] worked out at 1.51%; in experiment [2], 2.83%; in experiment [3], 2.62%; in [4], 2.63%; in experiment [5], 0.64%; in experiment [6], 1.87%. For the same compound, the inhibition in [7] is -1.13%; in experiment [8], 3.13%; in experiment [9] it was 2.73%; in experiment [10], 4.8%.

For the compound `CNC(=O)c1cncc(/C=C/c2c(Cl)cccc2Cl)c1`, the inhibition in experiment [1] stood at 1.77%; in experiment [3] it was 7.27%; in [4], 4.16%; in experiment [5] it was 7.3%; in experiment [6], 1.54%; in experiment [7], 9.33%. In addition, the values for the inhibition in [8], in [9] and in experiment [10] were -0.35%, 2.1% and 3%, respectively.

Consider `CCn1c(-c2nonc2N)nc2cnc(Oc3cccc(NC(=O)c4ccc(OCCN5CCOCC5)cc4)c3)cc21`, for which the inhibition in [1] amounted to 3.43%; in [2], 5.2%; in experiment [3], 26.9%; in experiment [4], 1.86%; in experiment [5], 0.26%; in experiment [6], 1.64%. For the same compound, the inhibition in experiment [7] was 2.71%; in experiment [8], -0.02%; in experiment [9], 2.35%; in experiment [10], 1.46%.

On to `COc1ccc(COc2ccc(Cc3cnc(N)nc3N)cc2OC)cc1`, for which the inhibition was 2.37% in experiment [1]; 3.64% in experiment [2]; 3.71% in experiment [3]; 4.29% in experiment [4]; 3.19% in experiment [5]; 2.82% in experiment [6]. Further, the inhibition in [7] is 2.49%; in experiment [8], 3.83%; in experiment [9], 5.51%; in [10], 3.64%.

For `Nc1ncnc2occ(-c3ccc(NC(=O)Nc4cccc(C(F)(F)F)c4)cc3)c12`, the inhibition in [1] stood at 5.34%; in experiment [2] it was 1.07%; in experiment [3], 8.04%; in experiment [4], 0.85%; in experiment [5], 10.2%; in [6], 5.5%. Further, the inhibition in experiment [7] was 9.75%; in [8] it was 0.29%; in experiment [9], 7.97%; in experiment [10], 2.71%.

Take `COc1ccc(-c2ccncc2)cc1C(N)=O`: the inhibition in experiment [1] was 4.51%; in experiment [2] it was 1.88%; in [3], 5.44%; in [4] it was 3.31%; in experiment [5], 4.66%; in experiment [6] it was 4.68%. For the same compound, the inhibition in experiment [7] was 8.59%; in experiment [8], -0.75%; in experiment [9] it was 1.22%; in experiment [10] it was 1.71%.

In the case of `COc1ccccc1Nc1ncc(-c2ccccc2)o1`, the inhibition in experiment [1] is 4.09%; in experiment [2], -0.18%; in experiment [3] it was -4.21%; in experiment [4], -0.58%; in experiment [5], 3.87%; in experiment [6], 2.96%. Moreover, the inhibition in [7] is 4.49%; in experiment [8] it was -0.11%; in experiment [9], -0.14%; in [10], 3.16%.

Take `CS(=O)(=O)Nc1ccc(N/C=C2\C(=O)Nc3ccccc32)cc1`: the inhibition in experiment [1] is 4.21%; in [2], 12.6%; in experiment [3] it was 43.9%; in experiment [4], 2.83%; in experiment [5], 16.5%; in experiment [6], 4.09%. Moreover, the inhibition in experiment [7] is 30.6%; in [8], -1.16%; in experiment [9], 0.24%; in experiment [10], -3.83%.

The values above are taken from ChEMBL document CHEMBL1961873, “Compounds: GSK PKIS; Assays: Nanosyn kinase panel” (2012).
